# Source: PubChem BioAssay (Tox21)
# Values without a mark were called inactive. Calls come from the whole dose curve; as a rule, active = well fitted activation curve with a large enough effect in the repeat runs; inconclusive = weak or mixed curves; inactive = flat fitted curve, though single readings scatter.
# Experiment: Caspase-3/7 induction in CHO-K1 cells by small molecules, qHTS assay (AID 1346980); note: nearly all actives have a fitted effect of over 15% in size
# Conditions: CHO-K1 caspase-3/7 induction, Caspase-Glo luminescence, 17 h; series mostly up to 92.4 µM; caspase-3/7 activation: at the top concentration
# Source text: National Center for Advancing Translational Sciences [NCATS]
# NIH Chemical Genomics Center [NCGC]
# U.S. Environmental Protection Agency [EPA]
# National Institutes of Environmental Health Sciences [NIEHS]
# National Toxicology Program [NTP]
# Apoptosis is a process of programmed cell death and plays a central role in the development of multicellular organisms. It is a highly regulated process and induces cell death by activating caspases, which are the members of cysteine aspartic acid-specific protease (caspase) family. Caspases involved in apoptosis are classified by their mechanism of action as initiator caspases (caspase-2, -8, -9 and -10) and executioner caspases (caspase-3, -6, and -7). Inhibition of apoptosis results in number of cancers, autoimmune diseases, inflammatory diseases and viral infection. To identify small molecule compounds that induce apoptosis, a homogeneous, luminescent Caspase-Glo 3/7 assay was used. Wild type CHO-K1 cells were used to screen Tox21 libraries for identifying caspase-3/7 activity inducers.
# CHO-K1 cells were dispensed at 1,500 per well in 5uL of culture medium into white solid bottom 1536-well plates (Corning Life Sciences, Corning, NY) using a Multidrop Combi (Thermo Scientific, Waltham, MA) dispenser. The assay plates were incubated at 37 C and 5% CO2 for 5hr, and then 23nL of compounds dissolved in DMSO and positive control were transferred using a Pintool station (Wako, San Diego, CA). The assay plates were incubated at 37C and 5% CO2 for 17hr. For caspase-3/7 activity read, 4uL of Caspase-Glo 3/7 reagent (Promega Corporation, Madison, WI) was added to each well of the assay plates using Flying Reagent Dispenser (FRD, Aurora Discovery, San Diego, CA) and incubated the assay plates at room temperature for 30min. The luminescence signal was quantified using a ViewLux plate reader (Perkin Elmer, Shelton, CT).
# % is set by controls: 0 for no effect and ±100 for the full control effect.
row,Structure (SMILES),caspase-3/7 activation
1,CCOC(=O)CCCCCCCCC(=O)OCC,-1.13%
2,CC(C)CCCCCCOC(=O)C1CCCCC1C(=O)OCCCCCCC(C)C (stereo not given),0.205%
3,Cc1ccccc1C,0.271%
4,C=C[C@@H](C)CCC=C(C)C,-1.1%
5,Nc1cc(C(=O)O)ccc1Cl,0.955%
6,CCCCC/C=C/CC(=O)OC,-0.663%
7,Cc1c(C(C)C)c(=O)n(-c2ccccc2)n1C,0.324% [at 42.5 µM]
8,CCCCCCCCCCCCCCCC(=O)NCCO,-0.0651% [at 42.5 µM]
9,OC(CCN1CCCCC1)(c1ccccc1)c1ccccc1,-1.42% [at 42.5 µM]
10,C=CCOC(=O)c1ccc(C(=O)OCC=C)c(C(=O)OCC=C)c1,0.594%
11,CCCO,1.57%
12,COc1cccc2sc(N)nc12,0.616%
13,CCS(=O)(=O)CCn1c([N+](=O)[O-])cnc1C,-0.0181% [at 42.5 µM]
14,COCCOCCOCCOC,0.862%
15,C=CC(C)(O)CC/C=C(\C)CC (stereo not given),-0.0656%
16,CCC(O)C(C)(C)C (stereo not given),1.44%
17,COc1cc2c3cc1Oc1cc(ccc1O)C[C@@H]1c4c(cc(OC)c(O)c4Oc4ccc(cc4)C[C@@H]3N(C)CC2)CC[N+]1(C)C,-0.725% [at 42.5 µM]
18,NCCc1ccn[nH]1,-0.259% [at 42.5 µM]
19,CC1(N)CCC(C(C)(C)N)CC1 (stereo not given),-0.775%
20,Oc1ccccc1Cc1ccccc1O,0.451%

row,Structure (SMILES),caspase-3/7 activation
1,CCC1COC(=O)O1 (stereo not given),0.547%
2,O=C(O)c1ccccc1C(=O)Nc1ccc(S(=O)(=O)Nc2nccs2)cc1,-0.0551% [at 42.5 µM]
3,O=C1NC2NC(=O)NC2N1 (stereo not given),-0.535%
4,CC(C)(C)c1ccc(C=O)cc1,-0.795%
5,NC(=O)NC(=O)Cc1ccccc1,-1.08% [at 42.5 µM]
6,O=C(O)/C=C/c1ccccc1,-0.613%
7,CCC(CO)CO,-0.906%
8,Cc1nc2n(c(=O)c1CCN1CCC(C(=O)c3ccc(F)cc3)CC1)CCS2,-1.78% [at 42.5 µM]
9,CCOC(=O)C(=O)c1csc(NC=O)n1,0.736% [at 42.5 µM]
10,COc1cc([N+](=O)[O-])ccc1N,-1.08%
11,O=S1(=O)CCCC1,0.121%
12,CCOc1ccc(NC(=O)OC(C)C)cc1OCC,0.133%
13,NC(=O)C1(N2CCCCC2)CCN(CCCC(=O)c2ccc(F)cc2)CC1,-1.01% [at 42.5 µM]
14,C=C(C)[C@@H]1CC[C@@H](C)C[C@@H]1O,0.193%
15,COc1ccc(/C=N/NC(=O)c2ccncc2)cc1OC,0.162% [at 42.5 µM]
16,CCC(=O)c1ccc(O)cc1,-1.75% [at 42.5 µM]
17,CC(C)COC(=O)CCCCC(=O)OCC(C)C,0.685%
18,CCc1nccnc1C,0.0218%
19,c1ccccc1,-0.0295%
20,CCCCCCCCOC(C)=O,0.0513%
